Source: PubChem BioAssay
An excerpt weighted towards active compounds, which were near 5.2% of everything screened.
SMARCA2 act: increases SMARCA2 function in MMTV reporter cells | MG213 cells, MMTV-luciferase reporter, dexamethasone, overnight | activation, % at 9.1 µM | 1% of 370,000 active; in the data active = activation above about 7.8%;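 note: 0% = vehicle wells and 100% = reference activator wells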
esBAF inh: blocks esBAF chromatin remodeling in mouse ES cells; Bmi1-luciferase knock-in reporter, 24 h; 100% = twice the neutral-well signal; reporter increase, % at 12.5 µM; 2% of 350,000 active; AID 602393; in the data active = activation above about 40%; inconclusive = no clear call, values can overlap the other calls;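 note: 0% = median of the plate's neutral control wells and 100% = double that signal; a rise in the Bmi1 reporter signal indicates esBAF inhibition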
SKN-1 block: inhibitors of C. elegans SKN-1; C. elegans VP596 Pgst-4::GFP/RFP ratio, acrylamide-induced, 24 h; inhibition, % at 21.8 µM; 0.49% of 360,000 active;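 active = interference check ratio from 0.5 to 1.5 plus GFP to RFP signal ratio inhibition reaching or exceeding a fixed threshold, cut at about 30% in these data, passing the limit was not always enough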
NR3A LBD binder: NR3A (human) ligand-binding domain modulation; NR3A LBD differential scanning fluorimetry, Tm shift; 0% = protein alone, 100% = glycine-bound protein; AID 1259313; 2.5% of 340,000 active; Tm shift relative to glycine control, % at 25 µM;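 active = melting temperature shift of at least 10% of the positive control shift, at one fixed dose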
Vif inh: HIV Vif inhibition; inhibition, % at 7.49 µM; HEK293T cells, Vif self-association by quenched fluorescence, imaging, 24 h; AID 602346; 0.35% of 340,000 active; in the data active = inhibition above about 50%, passing the limit was not always enough; inconclusive = no clear call, values can overlap the other calls; inactive = below about 31%
NadD inh: blocks S. aureus nicotinate mononucleotide adenylyltransferase | 0.78% of 360,000 active | purified NadD enzyme, colorimetric absorbance read-out | inhibition, % at 20 µM; in the data active = inhibition above about 26%
esBAF Ring1 qPCR: confirmation of esBAF inhibitors: Ring1 de-repression in mouse ESCs; shares compounds with esBAF inh; mouse ESC E14, Ring1 mRNA RT-qPCR fold change; fold change at 33 µM; 550 tested, under 10 active; AID 743176;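 active = Ring1 gene expression raised more than 2-fold over untreated cells in both replicates at either tested dose; inconclusive = only one replicate above 2-fold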;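 note: Ring1 transcript normalised to actin housekeeping signal by TaqMan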
esBAF Fgf4 qPCR: esBAF inhibition confirmed by Fgf4 repression | shares compounds with esBAF inh | mouse ESC E14, Fgf4 mRNA qPCR fold change; stronger effect = lower value | Fgf4 expression fold change at 33 µM | 4% of 550 active | AID 743177;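 active = Fgf4 expression under 0.8 fold of control in both repeat measurements at one or both tested doses; inconclusive = under 0.8 fold in just a single repeat measurement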;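 note: Fgf4 transcript normalised to actin in duplex TaqMan qPCR; cells exposed to compound for 24 h before lysis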
esBAF Bmi1 qPCR: confirmation of esBAF inhibitors: Bmi1 de-repression in mouse ESCs. fold change at 33 µM. mouse ESE14 ES cells, Bmi1 mRNA qPCR fold; stronger effect = higher value. shares compounds with esBAF inh. 550 tested, under 10 active;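 active = Bmi1 expression fold change above 6 at either tested concentration, seen in replicate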;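 note: higher fold means more Bmi1 de-repression and stronger esBAF inhibition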
A549 tox SP: kills or reduces viability of A549 cells | shares compounds with esBAF inh | A549 cytotoxicity, plate reader | cell viability change % (negative = cytotoxic), % at 25 µM, hits read low | 550 tested, under 10 active; call rule not given here
HepG2 cytotox SP: cytotoxicity in HepG2 cells | shares compounds with esBAF inh | plate reader; stronger effect = lower value | activity change, negative = inhibition, % at 25 µM | 4% of 550 active | AID 743189; in the data active = activity change below about -50%
HEK293 tox SP: kills or reduces viability of HEK293 cells; shares compounds with esBAF inh; HEK293 cytotoxicity, plate reader; activity change, negative = inhibition, % at 25 µM, hits read low; 3% of 550 active; in the data active = activity change below about -38%, passing the limit was not always enough
* marks the source's active call; other numbers are inactive results; ? = inconclusive; · = no result shown.

SMILES	SMARCA2 act	esBAF inh	SKN-1 block	NR3A LBD binder	Vif inh	NadD inh	esBAF Ring1 qPCR	esBAF Fgf4 qPCR	esBAF Bmi1 qPCR	A549 tox SP	HepG2 cytotox SP	HEK293 tox SP
COc1ccc(NC(=O)c2cc(-c3cccs3)on2)cc1	1	62*	7	-2	11	2	0.96	?	2.1	-11	-3	8
CNC(=O)C[C@H]1CC[C@@H]2[C@H](COC[C@@H](O)CN2C(=O)c2ccccn2)O1	·	-3	·	·	·	·	·	·	·	·	·	·
Cc1cc(C)c2c(CN(C)Cc3ccccc3)cc(=O)oc2c1	6	63*	10	·	·	-7	1.2	?	1.5	-11	-7	-53*
Cc1ccc(NC(=O)C2CCCN(C(=O)c3ccc(Cl)cc3)C2)cc1C (centres undefined)	0	69*	1	3	-10	0	0.98	1.1	1.5	-7	-29	-32
O=C(NCC1CCCO1)c1cc2ccccc2nc1Cl (centres undefined)	-3	·	7	1	22	-7	·	·	·	·	·	·
CCCNC(=O)N(C)C[C@@H]1Oc2cc(C#CCC(C)C)ccc2S(=O)(=O)N([C@@H](C)CO)C[C@H]1C	·	-6	·	·	·	·	·	·	·	·	·	·
O=C(Nc1ccc2c(c1)nc1n2CCN(C2CCCCC2)C1)c1ccco1	0	20	11	-1	0	18	·	·	·	·	·	·
Cc1cc(=O)oc2cc(NC(=O)c3cccc(F)c3)ccc12	2	68*	-4	·	-14	5	1.2	0.92	0.95	-8	-13	0
C[C@@H]1CN([C@H](C)CO)C(=O)c2cc(/C=C/c3ccccc3)cnc2O[C@H]1CN(C)C(=O)c1ccc2c(c1)OCO2	·	-5	·	·	·	·	·	·	·	·	·	·
O=C(Nc1nccs1)C(=O)c1c[nH]c2ccccc12	7	68*	11	-10	4	0	1.1	0.87	1.5	-9	-13	-9
C[C@H]1CN([C@@H](C)CO)C(=O)c2cccc(NC(=O)c3cnccn3)c2O[C@@H]1CN(C)S(=O)(=O)c1ccccc1	·	-5	·	·	·	·	·	·	·	·	·	·
O=C(CCc1nnc(Cc2c[nH]c3ccccc23)o1)NC1CCCC1	-3	12	4	-1	-2	0	·	·	·	·	·	·
CCC(OC(=O)C1=Cc2ccccc2OC1)C(=O)NC1CCCC1 (centres undefined)	-2	-3	11	0	·	-4	·	·	·	·	·	·
COc1ccc2c(=O)c(-c3ccc(OC)c(OC)c3)coc2c1	7	58*	-4	-2	0	4	1	0.89	1.5	-4	-60*	-14
c1ccc(-c2noc(CC3CCCCC3)n2)cc1	0	58*	5	1	10	-4	1.2	1.2	1.1	-6	-21	-5
CCC(C)(C)n1nnnc1C(C(C)C)N(CCN1CCOCC1)Cc1cc2cccc(C)c2[nH]c1=O (centres undefined)	-3	-3	7	-1	0	0	·	·	·	·	·	·
O=C(Nc1ccccc1Cl)c1cc(=O)c2ccccc2o1	5	73*	9	1	-5	-3	1.2	1	1.1	-5	-7	-10
Fc1cccc(-c2ncc(-c3ccccc3)o2)c1	5	73*	19	-1	2	-7	1.2	0.99	1.7	-6	2	-17
c1ccc2c(c1)Nc1cc3ccccc3cc1O2	0	84*	4	1	-15	0	1.3	0.9	1.5	-2	-1	-9
CC(C)NC(=O)N[C@@H]1C=C[C@@H](CC(=O)N2CCCCC2)O[C@H]1CO	·	-2	·	·	·	·	·	·	·	·	·	·
C[C@H]1CN([C@@H](C)CO)C(=O)c2cc(NS(=O)(=O)c3cn(C)cn3)ccc2O[C@@H]1CN(C)S(C)(=O)=O	·	-3	·	·	·	·	·	·	·	·	·	·
COc1ccccc1NC(=O)c1c(C)nc2ccccc2c1C(=O)O	-2	-6	-1	0	-3	-2	·	·	·	·	·	·
CN(Cc1cccnc1)C(=O)c1cc(COc2ccc3c(c2)CCCC3)on1	-1	86*	-11	2	-19	9	1.3	0.95	1.6	1	-5	-41
O=C(C[C@@H]1CC[C@@H](NC(=O)c2ccncc2)[C@@H](CO)O1)Nc1ccccc1	·	4	·	·	·	·	·	·	·	·	·	·
Nc1nc(SCc2ccccc2)sc1C(=O)N1CCCCC1	0	60*	-3	·	-15	1	1.2	0.92	1.5	-10	-7	-10
SMILES	SMARCA2 act	esBAF inh	SKN-1 block	NR3A LBD binder	Vif inh	NadD inh	esBAF Ring1 qPCR	esBAF Fgf4 qPCR	esBAF Bmi1 qPCR	A549 tox SP	HepG2 cytotox SP	HEK293 tox SP
C[C@@H]1CN([C@H](C)CO)C(=O)c2cc(NS(C)(=O)=O)ccc2O[C@@H]1CN(C)CC1CCCCC1	·	-6	·	·	·	·	·	·	·	·	·	·
Cc1ccccc1C(=O)N/N=C/c1ccc([N+](=O)[O-])s1	-10	-62	7	-6	-7	-6	·	·	·	·	·	·
CC(=O)c1c(C)[nH]c(C(=O)OCc2ccc(Br)cc2)c1C	-4	64*	19	-31	-18	-10	1.4	1.1	2	-8	-24	-22
O=C(Nc1ccc(Cl)c(Cl)c1)c1ccncc1	4	65*	0	-2	·	-1	1.2	1	1.5	0	22	-8
CO[C@H]1CN(C)C(=O)c2cc(NS(=O)(=O)c3cccc(Cl)c3)ccc2OC[C@@H](C)NC[C@@H]1C	·	1	·	·	·	·	·	·	·	·	·	·
CSc1cccc(NC(=O)N2CCc3ccc(NC(=O)c4ccccn4)cc3C2)c1	2	60*	8	-5	2	7	0.93	1	1.2	-25	-18	-17
CCOc1ccc(-c2cc(C(=O)NCc3cc(OC)cc(OC)c3)[nH]n2)c(C)c1	-3	-4	2	·	-13	-4	·	·	·	·	·	·
O=C(Nc1ccc2c(c1)COC2=O)c1ccc(Cl)c(Cl)c1	5	75*	-13	4	-6	1	1.3	1.1	1	-14	-32	-12
C=CCn1c(-c2ccc(N)cc2)nc2ccccc21	4	58*	16	-2	0	-2	0.93	1.2	1.2	-17	-1	-20
COc1ccccc1C(=O)Nc1sc2c(c1C#N)CCC2	·	59*	5	5	0	3	0.9	0.81	1.6	1	-28	-10
COC(=O)CN(C)C(=O)c1ccc2nc(Cc3cccc(Cl)c3)oc2c1	7	66*	-7	-1	-1	-5	1.2	1	1.3	-18	-20	-14
Cc1ccc(Nc2nc(-c3cccnc3)cs2)cc1Cl	2	63*	13	2	-5	-3	1.1	0.74*	1.7	-7	-2	-5
